The results in this text go back to PubChem BioAssay (EPA / NIEHS).

Read-out in test [1]: Interferon-gamma inducible Protein 10 (IP10), CXCL10 (gene 3627)
The experiment in a line: BSK_hDFCGF_IP10: BioMAP Diversity Plus: hDFCGF Assay for Interferon-gamma inducible Protein 10 (IP10) Biomarker Activity (AID 2283053). The settings on record: primary human foreskin fibroblasts; actives raise or lower the signal. In outline:
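Primary foreskin fibroblasts, human; 24 h compound exposure; IP-10 by ELISA; bidirectional fit vs DMSO.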

Read-out in test [2]: Urokinase-type plasminogen activator receptor (uPAR), PLAUR (gene 5329)
The experiment in a line: BSK_CASM3C_uPAR: BioMAP Diversity Plus: CASM3C Assay for Urokinase-type plasminogen activator receptor (uPAR) Biomarker Activity (AID 2283054).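 Note: cell-surface uPAR protein level quantified by ELISA.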 The note with it: primary human coronary artery smooth muscle cells; actives raise or lower the signal.

Read-out in test [3]: Vascular cell adhesion molecule 1 (VCAM1), VCAM1 (gene 7412)
The experiment in a line: BSK_CASM3C_VCAM1: BioMAP Diversity Plus: CASM3C Assay for Vascular cell adhesion molecule 1 (VCAM1) Biomarker Activity (AID 2283055).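 Note: VCAM-1 protein level quantified by ELISA on the cells.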 The note with it: primary human coronary artery smooth muscle cells; actives raise or lower the signal.

Read-out in test [4]: Epidermal growth factor receptor (EGFR), EGFR (gene 1956)
The experiment in a line: BSK_hDFCGF_EGFR: BioMAP Diversity Plus: hDFCGF Assay for Epidermal growth factor receptor (EGFR) Biomarker Activity (AID 2283057). The note with it: primary human foreskin fibroblasts; actives raise or lower the signal. In outline:
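hDFCGF system, primary human foreskin fibroblasts; compound 24 h; EGFR measured by ELISA; DMSO = negative control/baseline; bidirectional fitting.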

Read-out in test [5]: Interleukin-8 (IL8), CXCL8 (gene 3576)
The experiment in a line: BSK_hDFCGF_IL8: BioMAP Diversity Plus: hDFCGF Assay for Interleukin-8 (IL8) Biomarker Activity (AID 2283058). The note with it: primary human foreskin fibroblasts; actives raise or lower the signal. The essentials: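 ELISA read-out of IL-8 from primary human foreskin fibroblast cultures taken 24 h after dosing; values are bidirectional fits relative to DMSO vehicle.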

A short description of test [6]: BSK_hDFCGF_Proliferation: Cell Proliferation Assessment in the BioMAP Diversity Plus: hDFCGF Assay (AID 2283059).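 Note: curves fitted for both rise and fall of signal versus DMSO baseline.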 The settings on record: primary human foreskin fibroblasts. The essentials: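 Steps: dose primary human dermal fibroblasts (foreskin); […] fix in 10% TCA; stain with 0.1% SRB; read 560 nm; fit gain or loss of signal against DMSO.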
Read-out in test [7]: Macrophage colony-stimulating factor (MCSF), CSF1 (gene 1435)
The experiment in a line: BSK_hDFCGF_MCSF: BioMAP Diversity Plus: hDFCGF Assay for Macrophage colony-stimulating factor (MCSF) Biomarker Activity (AID 2283060). The note with it: primary human foreskin fibroblasts; actives raise or lower the signal. In outline: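 ELISA read-out of M-CSF in human dermal foreskin fibroblast cultures, 24 h after chemical dosing; gain or loss of signal fitted bidirectionally relative to DMSO baseline.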

The nature of test [8]: BSK_hDFCGF_SRB: Viability Assessment in the BioMAP Diversity Plus: hDFCGF Assay (AID 2283061).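 Note: cells exposed to compound for 24 h before the read.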 The note with it: primary human foreskin fibroblasts. The essentials:
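Primary human foreskin fibroblasts; 24 h post-dose; fixed 10% TCA, stained 0.1% SRB, A560 read; total protein as overt cytotoxicity measure; curves fit bidirectionally vs DMSO control.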

Read-out in test [9]: TIMP metallopeptidase inhibitor 1 (TIMP1), TIMP1 (gene 7076)
The experiment in a line: BSK_hDFCGF_TIMP1: BioMAP Diversity Plus: hDFCGF Assay for TIMP metallopeptidase inhibitor 1 (TIMP1) Biomarker Activity (AID 2283062). The note with it: primary human foreskin fibroblasts; actives raise or lower the signal. The essentials:
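ELISA readout of TIMP-1 from human dermal foreskin fibroblast cultures 24 h post-dosing. Curves were fitted in both directions against DMSO baseline, with SRB total-protein staining in parallel cultures as a cytotoxicity check.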

Read-out in test [10]: Monokine induced gamma interferon (MIG), CXCL9 (gene 4283)
The experiment in a line: BSK_hDFCGF_MIG: BioMAP Diversity Plus: hDFCGF Assay for Monokine induced gamma interferon (MIG) Biomarker Activity (AID 2283063). The note with it: primary human foreskin fibroblasts; actives raise or lower the signal. In outline:
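Fibroblasts (human foreskin, primary) dosed, 24 h, MIG by ELISA; fit bidirectional vs DMSO.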

Read-out in test [11]: Matrix Metallopeptidase 1 (MMP1), MMP1 (gene 4312)
The experiment in a line: BSK_hDFCGF_MMP1: BioMAP Diversity Plus: hDFCGF Assay for Matrix Metallopeptidase 1 (MMP1) Biomarker Activity (AID 2283064). The note with it: primary human foreskin fibroblasts; actives raise or lower the signal. In outline: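 hDFCGF primary fibroblasts (human foreskin); chemical added; 24 h; MMP1 by ELISA; bidirectional fit vs DMSO.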

Read-out in test [12]: Vascular cell adhesion molecule 1 (VCAM1), VCAM1 (gene 7412)
The experiment in a line: BSK_hDFCGF_VCAM1: BioMAP Diversity Plus: hDFCGF Assay for Vascular cell adhesion molecule 1 (VCAM1) Biomarker Activity (AID 2283065).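 Note: VCAM-1 protein level quantified by ELISA after 24 h chemical exposure.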 The note with it: primary human foreskin fibroblasts; actives raise or lower the signal. The essentials: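 ELISA read-out of VCAM-1 on human skin fibroblasts, 24 h post-dose; gain or loss of signal fitted bidirectionally against DMSO baseline.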

Read-out in test [13]: Plasminogen activator inhibitor-1 (PAI1), SERPINE1 (gene 5054)
The experiment in a line: BSK_hDFCGF_PAI1: BioMAP Diversity Plus: hDFCGF Assay for Plasminogen activator inhibitor-1 (PAI1) Biomarker Activity (AID 2283066). The note with it: primary human foreskin fibroblasts; actives raise or lower the signal. The essentials:
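Primary dermal fibroblasts (human foreskin), hDFCGF system; compound 24 h; PAI-1 by ELISA; bidirectional fit vs DMSO control.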

Read-out in test [14]: Interferon-gamma inducible Protein 10 (IP10), CXCL10 (gene 3627)
The experiment in a line: BSK_KF3CT_IP10: BioMAP Diversity Plus: KF3CT Assay for Interferon-gamma inducible Protein 10 (IP10) Biomarker Activity (AID 2283068). The note with it: primary human keratinocytes with fibroblasts; actives raise or lower the signal. In outline: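 KF3CT co-culture (keratinocytes + foreskin fibroblasts), 24 h compound, IP-10 by ELISA; bidirectional fit vs DMSO baseline.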

Read-out in test [15]: Interleukin-1 alpha (IL1a), IL1A (gene 3552)
The experiment in a line: BSK_KF3CT_IL1a: BioMAP Diversity Plus: KF3CT Assay for Interleukin-1 alpha (IL1a) Biomarker Activity (AID 2283070). The settings on record: primary human keratinocytes with fibroblasts; actives raise or lower the signal. In outline: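 Chemicals were dosed onto co-cultured human keratinocytes and foreskin fibroblasts, IL-1a was quantified by ELISA at 24 h, and activity was fitted in both directions relative to DMSO controls.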

Read-out in test [16]: TIMP metallopeptidase inhibitor 2 (TIMP2), TIMP2 (gene 7077)
The experiment in a line: BSK_KF3CT_TIMP2: BioMAP Diversity Plus: KF3CT Assay for TIMP metallopeptidase inhibitor 2 (TIMP2) Biomarker Activity (AID 2283071). The settings on record: primary human keratinocytes with fibroblasts; actives raise or lower the signal. In outline:
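Cells: human keratinocytes co-cultured with foreskin fibroblasts. Treat with chemical, 24 h. Measure TIMP-2 by ELISA; fit curves bidirectionally vs DMSO baseline.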

Read-out in test [17]: urokinase plasminogen activator (uPA), PLAU (gene 5328)
The experiment in a line: BSK_KF3CT_uPA: BioMAP Diversity Plus: KF3CT Assay for urokinase plasminogen activator (uPA) Biomarker Activity (AID 2283075). The note with it: primary human keratinocytes with fibroblasts; actives raise or lower the signal. In outline: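 ELISA readout of uPA, analyzed for signal gain or loss relative to DMSO, from a human primary keratinocyte–foreskin fibroblast co-culture measured 24 h after chemical treatment.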

Read-out in test [18]: CD40, CD40 (gene 958)
The experiment in a line: BSK_LPS_CD40: BioMAP Diversity Plus: LPS Assay for CD40 Biomarker Activity (AID 2283076). The note with it: primary human HUVEC with PBMC; actives raise or lower the signal. In outline:
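ELISA readout of CD40 in HUVEC/PBMC co-culture (BSK_LPS system), 24 h post-dosing; bidirectional curve fit, DMSO baseline; parallel SRB total-protein staining for cytotoxicity.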

Read-out in test [19]: E-selectin (Homo sapiens) (UniProt P16581)
The experiment in a line: BSK_LPS_Eselectin: BioMAP Diversity Plus: LPS Assay for Eselectin Biomarker Activity (AID 2283077). The settings on record: primary human HUVEC with PBMC; actives raise or lower the signal. The essentials:
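ELISA readout of E-selectin, 24 h post-dose, HUVEC + PBMC co-culture (LPS system). Gain or loss of signal vs DMSO baseline, bidirectional fit.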

Read-out in test [20]: Interleukin-8 (IL8), CXCL8 (gene 3576)
The experiment in a line: BSK_LPS_IL8: BioMAP Diversity Plus: LPS Assay for Interleukin-8 (IL8) Biomarker Activity (AID 2283078). The settings on record: primary human HUVEC with PBMC; actives raise or lower the signal. In outline: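 HUVEC + PBMC co-culture, LPS-activated; test chemicals dosed, IL-8 read by ELISA at 24 h. Bidirectional curve fit vs DMSO baseline (gain or loss of signal).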

“And” between values parts separate entries of the source, which are not always exact repeats. Equal values may be shown once. A structure can be active in one record and inactive in another. The source made the active and inactive calls. Rule for the calls: active = hit-call score of the fitted dose curve at least 0.9, where 1 is the maximum; inactive = score below 0.9.

Chain of E-selectin (Homo sapiens) (P16581 whole entry, looked up): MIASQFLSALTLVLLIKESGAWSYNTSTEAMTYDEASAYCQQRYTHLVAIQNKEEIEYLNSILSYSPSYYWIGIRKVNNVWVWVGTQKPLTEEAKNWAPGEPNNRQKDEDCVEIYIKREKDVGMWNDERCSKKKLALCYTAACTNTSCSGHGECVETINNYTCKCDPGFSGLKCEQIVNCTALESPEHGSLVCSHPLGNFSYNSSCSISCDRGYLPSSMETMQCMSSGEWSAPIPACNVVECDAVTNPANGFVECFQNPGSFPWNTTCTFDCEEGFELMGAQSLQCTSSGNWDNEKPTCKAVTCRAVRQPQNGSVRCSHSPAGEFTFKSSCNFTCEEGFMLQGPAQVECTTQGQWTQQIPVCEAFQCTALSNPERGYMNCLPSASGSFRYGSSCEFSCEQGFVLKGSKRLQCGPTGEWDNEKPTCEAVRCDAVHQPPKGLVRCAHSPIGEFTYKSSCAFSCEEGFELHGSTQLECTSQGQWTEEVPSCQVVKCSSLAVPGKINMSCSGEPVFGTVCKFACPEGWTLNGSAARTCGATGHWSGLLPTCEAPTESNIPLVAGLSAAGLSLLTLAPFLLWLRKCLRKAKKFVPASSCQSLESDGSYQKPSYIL

One may read the AC50 as the concentration giving half of the maximal activity seen. Take `[Cd+2].[Cl-].[Cl-]`: the AC50 was 15.9 µM (active) and 13.5 µM (active) in [1]; 9.94 µM (active) and 6.24 µM (active) in test [2]; 4.05 µM (active) and 3.51 µM (active) in test [3]; 0.156 µM (active) in [4]; 24.2 µM (active) and 23 µM (active) in test [5]; 919 nM (active) and 655 nM (active) in [6]. Besides, the AC50 in test [7] was 939 nM (active) and 1.2 µM (active); in test [9], 1.12 µM (active) and 1.63 µM (active); in test [10] it was 9.86 µM (active) and 5.69 µM (active); in test [11], 3.97 µM (active) and 4.18 µM (active); in test [12], 1.9 µM (active) and 2.23 µM (active); in [13] it was 601 nM (active) and 305 nM (active). The AC50 in test [14] is 35.2 µM (active) and 33.4 µM (active); in [15], 33.8 µM (active) and 30.1 µM (active); in test [16] it was 28.2 µM (active) and 20 µM (active); in test [17] it was 32.6 µM (active) and 35.8 µM (active); in test [18] it was 13.1 µM (active); in test [19], 32.8 µM (active) and 35.4 µM (active). Besides, the half-maximal activity concentration (AC50) in test [20] is 28.9 µM (active). The outcome in test [4], in [8], in test [18] and in test [20] was inactive.
